Compound activity deposited in PubChem BioAssay by The Scripps Research Institute Molecular Screening Center.
M1 PAM – positive allosteric modulators of human M1 muscarinic receptor; P11229; CHO-K1 hM1, Fluo-8 calcium fluorescence, ACh EC20; 0% = ACh EC20, 100% = maximal ACh; activation, % at 3 µM; 0.088% of 360,000 active; AID 588819; in the data active means activation above about 19%, passing the limit was not always enough
Target sequence (P11229 whole entry, looked up): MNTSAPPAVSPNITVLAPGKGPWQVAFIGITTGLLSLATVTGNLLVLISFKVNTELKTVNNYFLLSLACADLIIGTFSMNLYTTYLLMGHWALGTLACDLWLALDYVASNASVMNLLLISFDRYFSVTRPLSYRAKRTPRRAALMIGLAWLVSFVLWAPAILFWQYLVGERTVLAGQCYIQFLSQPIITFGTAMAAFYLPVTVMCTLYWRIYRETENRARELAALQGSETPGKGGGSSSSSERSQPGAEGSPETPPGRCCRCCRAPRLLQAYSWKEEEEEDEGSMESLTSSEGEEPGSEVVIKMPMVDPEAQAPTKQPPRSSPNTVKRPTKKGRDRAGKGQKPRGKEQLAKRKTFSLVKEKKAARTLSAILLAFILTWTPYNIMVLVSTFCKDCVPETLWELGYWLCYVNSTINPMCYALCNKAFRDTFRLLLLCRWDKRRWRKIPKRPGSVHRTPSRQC
CHO-K1 Ca antag – M1 antagonist counterscreen hit in parental CHO-K1 cells | AID 602250 | inhibition, % at 3 µM | ATP-induced calcium, Fluo-8 fluorescence | 0.6% of 360,000 active;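 active means inhibition above a per-plate cutoff, the plate's mean sample inhibition plus 3 SD, cut at about 24% in these data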;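 further: 0% = DMSO plus EC80 ATP and 100% = DMSO alone without ATP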
CHRM1 antagonist – blocks human M1 muscarinic receptor. P11229. CHO-K1 hM1, Fluo-8 calcium fluorescence, ACh EC80 antagonist. 1.3% of 360,000 active. AID 588852. inhibition, % at 3 µM;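 active means percent inhibition above its own plate's cutoff, namely the mean of that plate's compound wells plus 3 SD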;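 further: peak over basal fluorescence ratio during 140 s after agonist addition; 0% = ACh EC80 plus DMSO and 100% = DMSO alone without agonist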
CHRM1 agonist – human M1 muscarinic receptor agonism; AID 588814; P11229; 0.33% of 360,000 active; CHO-K1 hM1, Fluo-8 calcium fluorescence, agonist mode; 0% DMSO, 100% acetylcholine EC100; activation, % at 3 µM;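 active means activation above the run's mean compound activation plus 3 SD, cut at about 16% in these data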;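 further: peak over basal fluorescence ratio within a 140 s kinetic read after compound addition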
CHO-K1 Ca PAM – M1 PAM counterscreen hit in parental CHO-K1 cells; ATP EC20, Fluo-8 calcium fluorescence; 0% at ATP EC20, 100% at ATP max; activation, % at 3 µM; 0.02% of 360,000 active; AID 602247;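 active means activation above the run cutoff, the mean activation of all test compounds plus 3 SD, cut at about 40% in these data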;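 further: peak over basal fluorescence ratio in a 140 s read after ATP addition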
CHO-K1 Ca ag – nonselective activator or artifact in parental CHO-K1 cells | 0.48% of 360,000 active | activation, % at 3 µM | Fluo-8 calcium fluorescence; scaled to maximal ATP response, vehicle zero; in the data active means activation above about 15%;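 further: untransfected CHO-K1 host cells lacking M1 receptor as counterscreen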
Active calls of the source: *. Only some compounds are listed: those with a hit (about 2.3% of all), similar ones and a draw of the others.

Results for CCOC(=O)N1CCC(NC(=O)c2ccccc2C(=O)O)CC1 ?
M1 PAM: -5; CHO-K1 Ca antag: 12; CHRM1 antagonist: 11; CHRM1 agonist: -3; CHO-K1 Ca PAM: -20; CHO-K1 Ca ag: 0

Results for CCC(C)[C@H]1CN=C(N)N1CCc1cccc2ccccc12 (some centres undefined) ?
M1 PAM: -28; CHO-K1 Ca antag: -5; CHRM1 antagonist: 38*; CHRM1 agonist: -14; CHO-K1 Ca PAM: -5; CHO-K1 Ca ag: 0

How did O=C(c1[nH]c(C(F)(F)F)nc1-c1ccccc1)N1CCCCC1 do in these assays?
M1 PAM: 0; CHO-K1 Ca antag: 26*; CHRM1 antagonist: 2; CHRM1 agonist: -1; CHO-K1 Ca PAM: -7; CHO-K1 Ca ag: 0

How did COc1cccc(C(=O)N(CN2CCCC2=O)c2ccccc2OC)c1 do in these assays?
M1 PAM: 5; CHO-K1 Ca antag: 28*; CHRM1 antagonist: 3; CHRM1 agonist: -1; CHO-K1 Ca PAM: -8; CHO-K1 Ca ag: 0

Results for COc1ccc(/C(C)=N/NC(=O)c2ccc(CSc3cccc4cccnc34)cc2)cc1OC ?
M1 PAM: 3; CHO-K1 Ca antag: -15; CHRM1 antagonist: 1; CHRM1 agonist: 51*; CHO-K1 Ca PAM: 12; CHO-K1 Ca ag: 1

How did Cc1ccc(C(=O)Nc2ccc3c(c2)nc(CCNC(=O)c2ccco2)n3C)cc1 do in these assays?
M1 PAM: -4; CHO-K1 Ca antag: -4; CHRM1 antagonist: 1; CHRM1 agonist: -7; CHO-K1 Ca PAM: 7; CHO-K1 Ca ag: 1

How did COc1ccc(C(=O)C(CN2CCCC2)c2ccccc2)cc1 (centres undefined) do in these assays?
M1 PAM: -17; CHO-K1 Ca antag: -6; CHRM1 antagonist: 11; CHRM1 agonist: -5; CHO-K1 Ca PAM: 22; CHO-K1 Ca ag: 1

Results for CC(C)(C)c1cc(CCC(=O)N2CCC2)cc(C(C)(C)C)c1O ?
M1 PAM: 8; CHO-K1 Ca antag: -14; CHRM1 antagonist: -11; CHRM1 agonist: -4; CHO-K1 Ca PAM: 5; CHO-K1 Ca ag: 0

How did Cc1c(NC(=S)NC(=O)Cc2ccccc2)cccc1C(=O)O do in these assays?
M1 PAM: 7; CHO-K1 Ca antag: -3; CHRM1 antagonist: -12; CHRM1 agonist: -4; CHO-K1 Ca PAM: 10; CHO-K1 Ca ag: 0

How did Cc1sc2ncnc(NCCCO)c2c1C do in these assays?
M1 PAM: -7; CHO-K1 Ca antag: 7; CHRM1 antagonist: 14; CHRM1 agonist: 0; CHO-K1 Ca PAM: -8; CHO-K1 Ca ag: 0

Results for COc1ccc(NC(=O)C(C)Oc2ccc(/C(C)=N\O)cc2)cc1 (centres undefined) ?
M1 PAM: -3; CHO-K1 Ca antag: -10; CHRM1 antagonist: 1; CHRM1 agonist: 17*; CHO-K1 Ca PAM: -1; CHO-K1 Ca ag: 6

Results for Cc1ccc(-c2csc(N(CCCN3CCOCC3)C(=O)c3ccco3)n2)cc1 ?
M1 PAM: -14; CHO-K1 Ca antag: -15; CHRM1 antagonist: 15; CHRM1 agonist: -7; CHO-K1 Ca PAM: 1; CHO-K1 Ca ag: 5

How did O=C(Cn1cccc1C(=O)c1ccccc1)NCc1ccccc1 do in these assays?
M1 PAM: 3; CHO-K1 Ca antag: -6; CHRM1 antagonist: -8; CHRM1 agonist: -4; CHO-K1 Ca PAM: 10; CHO-K1 Ca ag: 0

How did O=C(COc1ccc(C(=O)NCc2cccnc2)cc1)Nc1cccc(C(F)(F)F)c1 do in these assays?
M1 PAM: -18; CHO-K1 Ca antag: 13; CHRM1 antagonist: 36*; CHRM1 agonist: -2; CHO-K1 Ca PAM: -27; CHO-K1 Ca ag: 9

What do the screens show for `CC(=O)Nc1ccc(OCC(O)CN2C(C)CCCC2C)cc1` (centres undefined)?
M1 PAM: -4; CHO-K1 Ca antag: 32*; CHRM1 antagonist: 5; CHRM1 agonist: -7; CHO-K1 Ca PAM: -15; CHO-K1 Ca ag: 0

How did COc1ccc(-c2ccc(C(=O)NCc3ccncc3)c3occc23)c(C)c1 do in these assays?
M1 PAM: -17; CHO-K1 Ca antag: 42*; CHRM1 antagonist: 42*; CHRM1 agonist: -1; CHO-K1 Ca PAM: -13; CHO-K1 Ca ag: 11

Results for CN(c1ccccc1C(=O)Nc1ccccc1C(=O)NCc1ccco1)S(C)(=O)=O ?
M1 PAM: 12; CHO-K1 Ca antag: 35*; CHRM1 antagonist: -3; CHRM1 agonist: 1; CHO-K1 Ca PAM: -8; CHO-K1 Ca ag: 0
